From PubChem
Most compounds without a hit are left out; they make up all but 21% or so of the library.
CYP2C9 inhib = human CYP2C9 inhibition; P11712; CYP2C9 Supersomes, luciferin-H conversion, luminescence; inhibition, % at 5 µM; 96,000 compounds, 20% hits; AID 777;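 active = blocking of liver enzyme CYP2C9 beyond about 50% at 5 µM, limit read from the data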
Target sequence (P11712 whole entry, looked up): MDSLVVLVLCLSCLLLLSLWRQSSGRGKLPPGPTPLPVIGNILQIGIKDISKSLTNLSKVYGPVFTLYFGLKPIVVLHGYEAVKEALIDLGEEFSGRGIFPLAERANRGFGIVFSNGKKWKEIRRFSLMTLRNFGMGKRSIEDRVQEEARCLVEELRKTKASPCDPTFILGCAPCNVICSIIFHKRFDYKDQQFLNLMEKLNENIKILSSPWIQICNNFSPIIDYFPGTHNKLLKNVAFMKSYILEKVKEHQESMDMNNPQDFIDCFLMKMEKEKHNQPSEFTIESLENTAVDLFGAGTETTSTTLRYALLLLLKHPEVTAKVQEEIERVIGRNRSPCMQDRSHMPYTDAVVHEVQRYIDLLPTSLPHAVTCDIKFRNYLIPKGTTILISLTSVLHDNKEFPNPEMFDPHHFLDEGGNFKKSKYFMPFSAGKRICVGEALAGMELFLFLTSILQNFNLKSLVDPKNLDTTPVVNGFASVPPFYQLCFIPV
CYP2C9 act = increases human cytochrome P450 2C9 activity | activation factor at 5 µM | P11712 | 96,000 compounds, 1.4% hits | recombinant CYP2C9, luciferin-H conversion, luminescence; active compounds read high; factor 1 = untreated enzyme, 0 = blocked;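 active = activation factor of 2 or more for CYP2C9 at a 5 µM dose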;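 note: 0 = sulfaphenazole-blocked wells and 1 = vehicle-only wells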
CYP2C19 inhib = inhibitors of human CYP2C19 | P33261 | CYP2C19 Supersomes, luciferin-H EGE luminescence, 30 min | inhibition, % at 5 µM | 96,000 compounds, 21% hits | AID 778;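 active = CYP2C19 inhibition above a set limit at 5 µM in the primary screen, cut at about 50% in these data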;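 note: plate controls were negative control wells for no effect and 2.5 mM tranylcypromine positive control for full effect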
CYP2C19 activ = cytochrome P450 2C19 (human) activation; 96,000 tested, under 10 active; activation factor at 5 µM; AID 1025; recombinant CYP2C19, luciferin-H EGE luminescence; active compounds read high; 0 = fully inhibited enzyme, 1 = untreated enzyme;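 active = activation factor of at least 2 at 5 µM in the primary screen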;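 note: 0 = wells with 2.5 mM tranylcypromine and 1 = vehicle-only wells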
MRP resist rev = reverses drug resistance mediated by MRP. 85,000 compounds, 0.04% hits. H69AR cells + 2 uM doxorubicin, CellTiter-Glo, 72 h. differential viability (reversal), % at 10 µM;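 active = viability drop by adding the cancer drug above about 55%, with treated viability meeting a 40% cutoff, limit read from the data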;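 note: viability without doxorubicin minus viability with 2 µM doxorubicin for each compound; larger differential means the compound sensitizes cells more to doxorubicin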
MRP1 act = MRP-1 activation; 140,000 compounds, 0.61% hits; viability increase, % at 10 µM; H69AR cells + doxorubicin, viability rescue, CellTiter-Glo; AID 799;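 active = viability gain under doxorubicin at or above a set limit, the compound median plus 3 SD, cut at about 4.7% in these data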;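 note: MRP-1 overexpressing cells given doxorubicin 25 µM after compound pretreatment; 18-22 h compound pretreatment then 72 h with doxorubicin before readout; 0% = doxorubicin-only wells and 100% = vehicle-treated cells without doxorubicin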
* = called active by the depositor; nt = not tested or not shown.

SMILES | CYP2C9 inhib | CYP2C9 act | CYP2C19 inhib | CYP2C19 activ | MRP resist rev | MRP1 act
Cc1noc2ncnc(Sc3ccc(Cl)cc3)c12 | 9.7 | 0.9 | 79.2* | 0.2 | -1.2 | -5.1
C=CCn1c(N)c(-c2nc3ccccc3n2C)sc1=S | 86.4* | 0.1 | 44.4 | 0.6 | nt | -0.5
COC(=O)CSc1nnc(-c2ccoc2C)n1-c1ccc(OC)cc1 | 7.6 | 0.9 | 39.4 | 0.6 | 12.2 | -0.2
COc1ccccc1CC(=O)Nc1ccc(-c2noc(COc3cccc(C)c3C)n2)cc1 | 63.3* | 0.4 | 24.8 | 0.8 | -1.0 | -1.2
Clc1ccc(CSCCc2ccncc2)cc1 | 100.0* | 0 | 100.4* | 0 | 2.4 | 0.5
Cn1c(SCC(=O)NCc2ccco2)nc2ccccc2c1=O | 17.4 | 0.8 | 4.2 | 1 | 16.6 | -3.3
CCOc1cc(S(=O)(=O)NCc2ccccn2)c(C)cc1C | 19.4 | 0.8 | 58.8* | 0.4 | nt | -0.4
CC(C)COc1ccc(/C(O)=C2/C(=O)C(=O)N(CCN(C)C)C2c2ccncc2)cc1 (centres undefined) | 1.5 | 1 | -10.4 | 1.1 | 4.0 | -0.8
CC1(C)CC2CC(C)(CN2S(=O)(=O)c2ccc(C(=O)Nc3ccc(Cl)c(S(=O)(=O)N4CCOCC4)c3)cc2)C1 (centres undefined) | 62.1* | 0.4 | 46.8 | 0.5 | nt | -2.3
COc1cc(C2CC(=O)c3cnc(N)nc3C2)cc(OC)c1OC (centres undefined) | -1.5 | 1 | 7.2 | 0.9 | 10.5 | -2.5
CCOC(=O)C1=C(CC)OC(N)=C(C#N)C1c1ccc(NC(C)=O)cc1 (centres undefined) | nt | nt | nt | nt | nt | -1.9
CCn1cc(C(=O)NC2CCCCCC2)c2cc(OC)c(OC)cc2c1=O | 5.5 | 0.9 | 4.2 | 1 | -1.2 | -1.5
COc1ccccc1NC(=O)c1nnn(Cc2ccccc2)c1NC(C)=O | 18.0 | 0.8 | 17.6 | 0.8 | -0.5 | -2.0
Cc1cccc(Nc2nc(N)nc(CN3CCN(c4ccccc4)CC3)n2)c1 | 66.7* | 0.3 | 52.7* | 0.5 | -8.6 | -1.1
Nc1ccc(Nc2nc(-c3ccncc3)cs2)cc1 | 62.5* | 0.4 | 61.2* | 0.4 | -15.2 | -2.1
Cc1cc(N2CCOCC2)nc(-c2ccc([N+](=O)[O-])cc2)n1 | 12.0 | 0.9 | 21.5 | 0.8 | nt | -2.2
O=[N+]([O-])c1cc2c(c(CSc3nnc4ccccn34)c1)OCOC2 | nt | nt | nt | nt | nt | -1.1
Cc1ccc(NC(=O)N2C(=O)C3(OCCO3)c3ccccc32)cc1 | -3.6 | 1 | 59.9* | 0.4 | nt | -1.4
N#Cc1nc(-c2ccccc2F)oc1NCCN1CCOCC1 | 27.0 | 0.7 | 63.8* | 0.4 | -3.2 | -1.6
CCOC(=O)c1cc(-c2ccncc2)nc2c1c(C)nn2C | 50.4* | 0.5 | 96.2* | 0 | -8.4 | -5.5
CCNC(=O)N1C(=O)C2(OCCO2)c2ccccc21 | 2.0 | 1 | 3.3 | 1 | 5.8 | -0.2
Cc1occc1C(=O)NNC(=O)Nc1ccc(Cl)c(Cl)c1 | nt | nt | nt | nt | nt | 4.9*
O=C(NCc1cccnc1)/C(=C\c1ccc(-c2ccc(Cl)c(Cl)c2)o1)S(=O)(=O)c1ccccc1 | nt | nt | nt | nt | nt | -5.3
C/C(N)=C(/C#N)C(=O)COC(=O)CCC1CCCC1 | 15.7 | 0.8 | 49.4 | 0.5 | 5.8 | 0.1
O=C(CN(Cc1ccco1)C(=O)CNS(=O)(=O)c1ccc(F)cc1)NCCc1ccccc1 | 61.0* | 0.4 | 65.4* | 0.3 | 3.5 | -1.5
SMILES | CYP2C9 inhib | CYP2C9 act | CYP2C19 inhib | CYP2C19 activ | MRP resist rev | MRP1 act
Clc1ccc(CSc2nnc3ccccn23)c(Cl)c1 | nt | nt | nt | nt | nt | 2.6
Cc1cc(C(=O)Cn2cncn2)c(C)n1CCc1ccc(F)cc1 | 67.2* | 0.3 | 98.7* | 0 | 3.8 | -1.4
Cc1ccc2[nH]c3c(c2c1)CN(C(=O)CN1CC(C)OC(C)C1)CC3 (centres undefined) | 35.1 | 0.6 | 70.7* | 0.3 | 6.0 | -1.9
COc1cccc(-c2ccc(C#N)c(SCC(=O)NCCc3cccc(Cl)c3)n2)c1 | 64.0* | 0.4 | 82.5* | 0.2 | nt | -5.1
O=C(NCc1ccco1)C(=O)NCC1OCCN1S(=O)(=O)c1ccc(Cl)cc1 (centres undefined) | nt | nt | nt | nt | nt | -1.8
CC(C)NC(=S)N1CCN(c2ncccn2)CC1 | nt | nt | nt | nt | nt | -0.6
Cc1ccc(CNC(=O)C2CC(=O)N(c3ccc(OCC(=O)N4CCCC4)cc3)C2)cc1 (centres undefined) | nt | nt | nt | nt | -3.9 | 0.2
O=C(CCN1CCC(c2ccccc2)C1)c1cccs1 (centres undefined) | 24.9 | 0.8 | 78.2* | 0.2 | nt | -2.6
N#CC1=C(SCC(=O)NC23CC4CC(CC(C4)C2)C3)NC(=O)C(C#N)C12CCCCC2 (centres undefined) | nt | nt | nt | nt | -16.2 | -4.0
CC(C)N1C(=O)CCC1C(=O)O (centres undefined) | nt | nt | nt | nt | nt | -1.8
Cc1cc(C(=O)COC(=O)c2ccc3c(c2)OCO3)c(C)n1Cc1cccs1 | 19.1 | 0.8 | 47.9 | 0.5 | 4.2 | 5.6*
COc1cccc(NC(=O)C2CC(=O)N(C)C(=Nc3cccc(F)c3)S2)c1 (centres undefined) | 45.1 | 0.5 | 18.7 | 0.8 | 3.7 | -2.7
COc1ccc(C(C)C)cc1S(=O)(=O)NCc1ccccn1 | 52.2* | 0.5 | 65.4* | 0.3 | 0.0 | 0.3
COC(=O)c1cc(NS(=O)(=O)c2ccc(N3CCOCC3)c([N+](=O)[O-])c2)cc(C(=O)OC)c1 | nt | nt | nt | nt | nt | -2.1
Clc1ccc(-c2nc3cnccn3c2Nc2ccc3c(c2)OCO3)cc1 | 81.6* | 0.2 | 87.4* | 0.1 | -18.7 | -2.0
Cc1cc(NC(=O)Cn2nc(C(F)(F)F)c3c2CCC3)no1 | 2.0 | 1 | -0.6 | 1 | 6.0 | -2.5
O=[N+]([O-])c1ccc(N(c2ccccc2)c2ccccc2)cc1 | 50.7* | 0.5 | 26.5 | 0.7 | nt | -4.5
CCOCCOCN(C#N)c1nc(OC)nc(N(C)C)n1 | -44.2 | 1.4 | 64.4* | 0.4 | 3.3 | 0.9
CCOc1ccccc1CN1CCN(S(=O)(=O)CC)CC1 | 8.7 | 0.9 | 38.5 | 0.6 | 6.7 | -0.5
COc1cccc2cc(C(=O)N3CCN(c4ccccn4)CC3)c(=O)oc12 | 13.1 | 0.9 | 34.1 | 0.7 | nt | -0.9
CCCOC(=O)c1ccc(Oc2c(-c3ccc(OCC)cc3O)n[nH]c2C)cc1 | 98.4* | 0 | 84.1* | 0.2 | 0.9 | -1.3
O=C(NC1CC1)c1ccc2c(c1)C1C3CCC(C3)C1C(c1ccccc1)N2 (centres undefined) | nt | nt | nt | nt | nt | -3.5
Cc1cccc(C(=O)Nc2ccccc2SCC2CSc3nc4ccccc4c(=O)n32)c1 (centres undefined) | 10.2 | 0.9 | 21.6 | 0.8 | nt | -3.8
O=C(/C=C/c1ccc2c(c1)OCO2)NCCSCc1ccc(Cl)cc1Cl | 72.9* | 0.3 | 20.9 | 0.8 | nt | -0.3
